The entries come from a sample that favours hits as a whole.
AMA1-RON2 inh: AMA1-RON2 (P. falciparum) interaction inhibition; AID 720542; Potency, µM (highest dose often 58.2 µM), hits mostly inhibitors; AlphaScreen AMA1-biotinylated RON2 peptide binding; hit rate 0.2% among 360,000; active = well fitted inhibition curve with a large enough effect; inconclusive = small, poorly fitted or top-dose-only effect; inactive = no such curve, though single readings can be large or run the other way; also: nearly all actives have a fitted effect of over 45% in size
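AMA1 (3D7) with his tag at 25 nM final met compounds first, then biotinylated RON2 peptide at 25 nM; detection used donor plus acceptor beads, 10 µg/mL apiece, read by AlphaScreen after 30 min at room temperature.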
MARV entry inh: blocks Marburg virus binding to or entry into cells; Potency, µM (doses to about 37.8 µM), most hits filed as inhibitors; Marburg virus pseudotyped entry inhibition, cell reporter; hit rate 1.8% among 300,000; calls by dose curve; tested in HEK293 cells
Lassa entry inh: inhibitors of Lassa virus binding or cell entry; Lassa virus pseudotype entry inhibition, cell reporter; hit rate 1.2% among 300,000; Potency, µM (titrated, usually from 37.9 µM), most hits filed as inhibitors; calls by dose curve; tested in HEK293 cells; also: nearly all actives have a fitted effect of over 50% in size
Shiga toxin inh: Shiga toxin inhibition. Vero cells, Shiga toxin protein synthesis inhibition reporter. hit rate 9.2% among 290,000. inhibition, % at 38.7 µM; in the data active = inhibition mostly above about 28%, no sharp cut-off; inactive = mostly below about 43%
CHX counter: counter-screen for Shiga toxin inhibitors: cycloheximide protein synthesis inhibition; cell reporter, cycloheximide protein synthesis inhibition counterscreen; max response, %; hit rate 12% among 300,000; in the data active = max response mostly above about 13%, no sharp cut-off; inactive = mostly below about 14%; also: read at 38.3 µM for the half of the compounds with a filed dose
Of the large screens only hits and unclear results are named; the others gave an inactive call.

Cc1cccc(C)c1NC(=O)Cn1cc(C=O)c2ccccc21	none (no result: MARV entry inh, Lassa entry inh)
CC(=O)N1CCC(=NNC(=O)c2cc3ccccc3cc2O)CC1	none (no result: MARV entry inh, Lassa entry inh)
Cc1ccc(C(=O)N(Cc2ccc(N(C)C)cc2)CC2CCCO2)cc1 (stereo not given)	Lassa entry inh inconclusive (no result: AMA1-RON2 inh, Shiga toxin inh, CHX counter)
Cc1ccc2oc(-c3cccc(NC(=O)c4ccccn4)c3)nc2c1	none (no result: MARV entry inh, Lassa entry inh, Shiga toxin inh, CHX counter)
N#C/C(=C/c1ccc(N2CCOCC2)o1)c1ccc(Br)cc1	Shiga toxin inh 109.5, CHX counter 76.8
CSc1ccc(NC(=O)Nc2cccn(Cc3ccccc3)c2=O)cc1	MARV entry inh inconclusive, Lassa entry inh inconclusive, Shiga toxin inh 63.5, CHX counter 28.9
CN1CCN(Cc2ccc(OCc3ccccc3)cc2)CC1	MARV entry inh inconclusive, Lassa entry inh inconclusive, Shiga toxin inh 94, CHX counter 27
Cc1ccc(-n2c(-c3cnccn3)n[nH]c2=S)c(Br)c1	MARV entry inh inconclusive
O=C(NN=C1C2CC3CC(C2)CC1C3)c1ccccc1O	CHX counter 19 (no result: Lassa entry inh)
COc1ccc(C(=O)NC(=S)NNC(=O)[C@H]2C[C@@H]2c2ccccc2)cc1OC	MARV entry inh inconclusive, Lassa entry inh inconclusive
CN(C)C(=O)c1ccc(NC(=O)Cn2nnnc2-c2ccccc2F)cc1	none (no result: AMA1-RON2 inh, Shiga toxin inh, CHX counter)
Cc1cccc(OCC(=O)Nc2cc(NC(=O)COc3cccc(C)c3C)cc(C(=O)O)c2)c1C	none (no result: MARV entry inh, Lassa entry inh)
N#Cc1ccc(OCc2nnc(SCC(=O)N3CCCc4ccccc43)n2-c2ccccc2)cc1	MARV entry inh 18µM, Lassa entry inh 26µM
COc1ccc(-c2c(C#N)c(SCC(=O)Nc3ccccc3C)nc(C)c2C(=O)Nc2ccccc2)cc1OC	none (no result: AMA1-RON2 inh, MARV entry inh, Shiga toxin inh, CHX counter)
CC(=O)Oc1cccc(C(=O)Nc2ccc3c(c2)C(=O)N(CC2CCCO2)C3=O)c1 (stereo not given)	none
CC(C)(C)C(=O)CC(=O)Nc1ccc(Cl)c(N)c1	MARV entry inh inconclusive, Shiga toxin inh 167, CHX counter 47
C=CCNC(=O)/C(C#N)=C/c1ccc2c(c1)OCCO2	Shiga toxin inh 85, CHX counter 40
O=C(CSc1ncn[nH]1)c1ccc2c(c1)OCCO2	Shiga toxin inh active, CHX counter 18
COc1ccccc1CCNC(=O)Cc1c(C)c2c(cc(C)c3c(C)coc32)oc1=O	none (no result: AMA1-RON2 inh, Shiga toxin inh, CHX counter)
CCCOc1cc(N(CC)CC)ccc1/C=C(/C#N)c1nc2ccc(C)cc2[nH]1	MARV entry inh inconclusive
COc1ccccc1C(=O)OC(C)CN1CCN(C)CC1 (stereo not given)	none (no result: MARV entry inh, Lassa entry inh)
CC(=O)c1cccc(NC(=O)COC(=O)c2ccccc2C)c1	MARV entry inh inconclusive, Lassa entry inh inconclusive, Shiga toxin inh 110, CHX counter 62
CC(C)(C)c1ccc(C(=O)c2c[nH]c(C(=O)NCc3cccnc3)c2)cc1	MARV entry inh inconclusive, CHX counter 20
O=C(CC(C(=O)O)c1ccc(Cl)cc1)c1ccc(Br)cc1 (stereo not given)	MARV entry inh inconclusive
O=C1[C@@H]2[C@H](ON(c3ccccc3)[C@H]2c2ccncc2)C(=O)N1c1ccccc1	none (no result: AMA1-RON2 inh, Lassa entry inh, Shiga toxin inh, CHX counter)
O=C1C(=Cc2ccco2)C(=O)c2ccccc21	MARV entry inh inconclusive, CHX counter 37
CC(=O)c1c(C)[nH]c(C(=O)Nc2ccc(Cl)c(S(=O)(=O)N(C)C)c2)c1C	Shiga toxin inh 109, CHX counter 24 (no result: MARV entry inh, Lassa entry inh)
C[C@H]1CC[C@H]2C(=O)N(Cc3ccccc3)C[C@@H](O)CN2[C@H]1c1cccc(Br)c1	Lassa entry inh inconclusive (no result: AMA1-RON2 inh, Shiga toxin inh, CHX counter)
CC(O)C(NS(=O)(=O)c1ccc(Cl)cc1)C(=O)OCCOc1ccc(F)cc1 (stereo not given)	none (no result: MARV entry inh, Lassa entry inh, Shiga toxin inh, CHX counter)
COc1cc2oc(=O)cc(-c3ccc(-c4ccc(N(C)C)cc4)cc3)c2c(OC)c1OC	Shiga toxin inh active, CHX counter 64 (no result: MARV entry inh, Lassa entry inh)
Cc1cccc(N2C(=O)CC(N(O)c3ccccc3)C2=O)c1 (stereo not given)	CHX counter 28
COc1ccc(-c2nnc(SCC(=O)c3ccc[nH]3)n2-c2ccccc2)cc1	Shiga toxin inh 82, CHX counter 34
O=C(Nc1ccccc1C(F)(F)F)n1ncc2cc(Cl)ccc21	none (no result: AMA1-RON2 inh, Shiga toxin inh, CHX counter)
CC(C)[C@@]1(NC(=O)[C@@H]2C[C@@H]3c4cccc5[nH]cc(c45)C[C@H]3N(C)C2)O[C@@]2(O)C3CCCN3C(=O)[C@H](Cc3ccccc3)N2C1=O (stereo not given in full)	MARV entry inh 5.6µM (no result: AMA1-RON2 inh, Shiga toxin inh, CHX counter)
Cc1ccc(N2C(=O)NC(=O)/C(=C\c3cc(C)n(-c4sc5c(c4C#N)CCCC5)c3C)C2=O)cc1	MARV entry inh 2.5µM, Lassa entry inh inconclusive
Cc1cccc(N2C(=O)SC(N(C)c3ccccc3)C2=O)c1 (stereo not given)	MARV entry inh inconclusive
Cc1nn(C)c(C)c1S(=O)(=O)N(CC(=O)Nc1ccc(F)cc1F)c1ccc(C(C)C)cc1	none (no result: AMA1-RON2 inh, Shiga toxin inh, CHX counter)
O=C1NC[C@H](Cc2ccccc2)N(C[C@@H]2CCCN2C[C@H](Cc2ccc(O)cc2)N2C[C@H](Cc3ccccc3)N(CCc3ccccc3)C(=O)C2=O)C1=O	none (no result: MARV entry inh, Lassa entry inh, Shiga toxin inh, CHX counter)
COc1ccccc1/C=C/C(=O)c1ccc(NC(C)=O)cc1	MARV entry inh 13µM, Lassa entry inh 11µM, CHX counter 21
c1ccc(CCc2nc(-c3ccccc3)no2)cc1	Lassa entry inh inconclusive, Shiga toxin inh 129, CHX counter 35
CC(Sc1ccc(Cl)cc1)C(=O)NNC(=O)c1csc(N2CCOCC2)n1 (stereo not given)	none

Screens deposited in PubChem BioAssay by National Center for Advancing Translational Sciences (NCATS).
